# Screening results (PubChem BioAssay)
# HDAC3 inh: HDAC3 deacetylase inhibitors, primary screen, biochemical, fluorescence, cell-free homogeneous; hit rate 0.15% among 320,000; Histone deacetylase 3 (Homo sapiens), O15379; recombinant HDAC3, fluorogenic peptide/trypsin coupled; inhibition, % at 8.3 µM; in the data active = inhibition above about 26%, passing the limit was not always enough; inconclusive = no clear call, values can overlap the other calls
# NALP1 yeast inh: NALP1 inflammasome inhibitors in reconstituted yeast, colorimetric, S. cerevisiae, triplicate retest; inhibition, % at 10 µM; hit rate 0.61% among 280,000; S. cerevisiae NALP1/ASC/caspase-1 growth, X-gal OD620, 72 h; in the data active = inhibition mostly above about 24%, no sharp cut-off; inactive = mostly below about 32%
# GASC-1 inh: inhibitors of GASC-1 histone demethylase, primary screen, biochemical, fluorescence, DELFIA europium. Lysine-specific demethylase 4C (Homo sapiens), Q9H3R0. GST-JMJD2C(1-420) H3K9me3 demethylation. inhibition, % at 2.35 µM. hit rate 0.069% among 330,000. AID 2099, 2009;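 active = more than half of a compound's replicate wells show inhibition beyond 50%, single wells judged on their own value; inconclusive = some, but no more than half, of replicates pass 50% inhibition; inactive = no replicate passes 50% inhibition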;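 note: signal counts dimethyl H3K9 product captured on neutravidin plate; 0% = median of DMSO wells and 100% = 0.3 times that DMSO median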
# Target sequence (Q9H3R0 1-420 limits assumed): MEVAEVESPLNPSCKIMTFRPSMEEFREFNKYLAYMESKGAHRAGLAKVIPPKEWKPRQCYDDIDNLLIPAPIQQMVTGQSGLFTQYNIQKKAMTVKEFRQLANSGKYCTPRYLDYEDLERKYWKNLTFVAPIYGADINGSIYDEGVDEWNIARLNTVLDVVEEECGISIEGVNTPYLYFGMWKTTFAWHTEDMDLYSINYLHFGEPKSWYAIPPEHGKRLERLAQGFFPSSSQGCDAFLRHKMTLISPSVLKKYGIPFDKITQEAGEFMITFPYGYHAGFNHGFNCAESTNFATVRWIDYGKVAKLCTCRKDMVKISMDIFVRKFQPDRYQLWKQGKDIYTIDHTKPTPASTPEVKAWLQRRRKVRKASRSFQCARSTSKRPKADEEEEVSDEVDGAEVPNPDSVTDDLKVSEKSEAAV
# PolyA inh: polyadenylation inhibitors in yeast reporter cells, primary screen, luminescence, S. cerevisiae. S. cerevisiae SKY197-pL101 polyadenylation reporter, beta-gal luminescence; efflux-impaired pdr1/pdr3 knockout yeast; score 100 = 6 SD above DMSO. activity score, % at 12 µM. hit rate 0.02% among 300,000;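 active = lowest replicate activity score at least 50, where 100 means six control SD above control mean; inconclusive = lowest score under 50 but half or more replicates reach 50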;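 note: yeast exposed to compound for 9 h at 30 °C; higher score means more reporter readthrough which indicates perturbed polyadenylation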
# Efflux pump mplx: inhibitors of Candida efflux pumps in yeast, primary screen, S. cerevisiae, Nile Red, multiplex; S. cerevisiae Candida pump triplex; inhibition, % at 10 µM; hit rate 0.44% among 330,000; AID 485275, 2010;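 active = plate passing quality check with inhibition over a set limit, or well fluorescence over plate mean plus 4 SD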;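 note: Nile Red retained in pooled yeast measured as flow cytometry median fluorescence; 0% = buffer negative control and 100% = Enniatin B positive control; higher means more Nile Red kept so more efflux inhibition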
# NLRP3 yeast inh: NALP3 inflammasome inhibitors in reconstituted yeast, primary screen, luminescence, uHTS. Yeast reconstituted NLRP3/ASC/caspase-1, beta-gal luminescence, 24 h. inhibition, % at 10 µM. hit rate 0.39% among 330,000. AID 2825, 2010;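 active = inhibition of 50% or more; inactive = inhibition below 50%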;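 note: plate controls were induced DMSO wells for no effect and uninduced yeast grown without galactose for full effect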
# NALP3 confirm: NALP3 inhibitors retested in yeast, confirmation, luminescence, single concentration; inhibition, % at 10 µM; hit rate 81% among 1,300; yeast expressing human NALP3; AID 435006, 2010; shares compounds with NLRP3 yeast inh; in the data active = inhibition above about 48%
# Casp1 ASC ctr: CASP1-PYCARD signaling inhibition in yeast, confirmatory test, counterassay for NLRP3 inhibitor program, one-dose | AID 488784, 2010 | inhibition, % at 10 µM | shares compounds with NLRP3 yeast inh | hit rate 66% among 1,000 | yeast expressing Caspase-1-ASC, luminescence counter screen
# NALP3 yeast rt: NALP3 inhibitors in yeast, repeat test, confirmation, luminescence, single concentration, retest; shares compounds with NLRP3 yeast inh; AID 488794, 2010; inhibition, % at 10 µM; hit rate 53% among 1,000; yeast expressing human NALP3, luminescence read-out
# Active calls of the source: *; ? = inconclusive; . = not tested or not shown. This is a sample that favours compounds with a hit; in the whole collection about 1.5% have one here. Cut-off read from the data, not from the text of the source, unless noted: active = inhibition above about 50%; inactive = the rest.
SMILES,HDAC3 inh,NALP1 yeast inh,GASC-1 inh,PolyA inh,Efflux pump mplx,NLRP3 yeast inh,NALP3 confirm,Casp1 ASC ctr,NALP3 yeast rt
CCOC(=O)/C=C/COc1ccccc1[N+](=O)[O-],5,-5,8,-14,0,16,.,.,.
Cc1ccc(-c2csc(NC(=O)c3ccc(F)cc3)c2C(=O)O)cc1,-1,46,0,-4,0,83*,91*,92*,38
C(=C\c1nc2ccccc2[nH]1)/c1ccccc1,-38,-6,0,-3,0,61*,84*,60*,57*
CCCCC(CC)C(=O)O (centres undefined),.,.,.,.,0,13,.,.,.
O=C1NC(Cc2ccccc2)c2nc3cc(Cl)ccc3c(=O)n2-c2ccccc21 (centres undefined),-2,.,1,.,0,8,.,.,.
O=C(O)c1ccc2c(=O)n3c(nc2c1)/C(=C/c1cccc(Cl)c1Cl)CCCC3,-2,10,18,4,0,11,.,.,.
O=C(NNC(=S)Nc1ccc(Br)cc1)c1cccnc1,3,0,14,11,0,53*,50*,.,.
Cc1ccc(SCC(=O)N2CCN(S(=O)(=O)c3cccs3)CC2)cc1,0,.,4,.,0,22,.,.,.
Cc1c(C(=O)N2C[C@@H](C)O[C@@H](C)C2)oc2c(F)cccc12,-2,-16,11,-8,0,15,.,.,.
COc1ccc(S(N)(=O)=O)cc1C(=O)OCC(=O)N1CC(=O)Nc2ccccc21,.,.,.,.,.,8,.,.,.
COc1ccc(-n2cc(-c3ccccc3)c3c(=O)[nH]cnc32)cc1,8,15,-2,-2,0,-104,-17,.,.
CC(C)=CCc1cc(-c2oc3cc(O)cc(O)c3c(=O)c2O)ccc1O,9,.,-6,0,0,29,.,.,.
Cn1nnc(NC(=S)NC(=O)c2cccc3c(Cl)cccc23)n1,0,-7,6,-21,0,54*,64*,74*,46
COc1ccc(C(=O)NC(C)c2ccc(-n3ccnc3)cc2)cc1S(=O)(=O)N1CCOCC1 (centres undefined),.,.,.,.,.,15,.,.,.
Cc1ccc(NC(=O)CN(C)C(=O)c2nn(C)c(=O)c3ccccc23)cc1,1,4,-8,1,0,-2,.,.,.
CCc1ccc(OCC(=O)NCc2ccco2)c(Br)c1,2,18,-6,-14,0,51*,46,44,46
CN(C)C(CNC(=O)c1ccc(NS(=O)(=O)c2ccc(F)c(F)c2)cc1)c1ccccc1 (centres undefined),1,.,-8,1,0,9,.,.,.
O=C(COc1ccc(F)cc1)Nc1cc(Cl)ccc1-n1cncn1,0,.,-2,8,0,63*,70*,56*,49
CCN(CC)c1ccc2nc3ccc(N)cc3[n+](-c3ccccc3)c2c1,.,.,.,.,.,51*,51*,39,52*
C=CCN1C(=O)c2ccc(C(=O)N(C)CC(=O)Nc3c(C)cccc3C)cc2C1=O,1,.,0,12,0,-7,.,.,.
C=CCN(c1ccccc1)S(=O)(=O)c1cccc(C(=O)N(CC)CC(=O)Nc2c(F)cccc2F)c1,-2,-1,3,14,-2,19,.,.,.
CC1CC(C)(C)N(C(=O)CN2C(=O)c3ccccc3C2=O)c2ccccc21 (centres undefined),-1,-45,1,-17,0,52*,10,.,.
Cc1cccc(CC2CC(=O)N(c3nc4ccccc4s3)C2=O)c1 (centres undefined),0,9,-6,-17,0,0,.,.,.
CC(C)C(=O)NNC(=O)c1c(O)c2ccccc2[nH]c1=O,6,.,-4,-4,0,7,.,.,.
COc1cc(/C=C2\SC(=S)N(NC(=O)c3ccc(O)c(OC)c3)C2=O)ccc1O,7,-14,9,-13,0,14,.,.,.
SMILES,HDAC3 inh,NALP1 yeast inh,GASC-1 inh,PolyA inh,Efflux pump mplx,NLRP3 yeast inh,NALP3 confirm,Casp1 ASC ctr,NALP3 yeast rt
COc1ccc(C(=O)CC(=O)C(=O)NCCc2cccc(C)c2)cc1,1,-15,0,-13,0,13,.,.,.
O=C(NC1CCCCC1)c1noc2c1CCCCC2,8,52,1,9,0,51*,67*,54*,50
CCOc1ccc(NC(=O)N(CCN2CCOCC2)Cc2ccc3c(c2)CCCN3CC)cc1,-5,1,-15,3,0,17,.,.,.
Cc1ccc(C)c(NC(=O)c2cnn(-c3ccccc3)c2C)c1,-2,33,-31,-5,0,55*,66*,45,45
Cc1ccc(-c2csc(=Nc3cccnc3)n2CCCn2ccnc2)cc1C,4,35,1,6,-4,10,.,.,.
COc1ccc(-c2nc3ccccc3[nH]2)cc1,-4,10,0,-8,0,55*,62*,57*,66*
O=C(c1csc2c1CCCC2)N1CCN(c2cccc(C(F)(F)F)c2)CC1,-9,-7,10,9,0,-110,5,.,.
O=C(Nc1ccccn1)Nc1ccccc1Cl,11,19,0,-4,0,66*,72*,61*,44
CCCC[C@H](CN[C@@H](CNC)[C@H](C)CC)NCCC12CCC(CC1)C2,3,20,-4,-8,0,18,.,.,.
CSc1ccc(CN2CCC(C(=O)NCc3ccc(C)cc3)CC2)cc1,5,25*,-5,-28,0,19,.,.,.
Cn1ncc2c(O/N=C(\N)c3ccc(C(C)(C)C)cc3)ncnc21,11,.,5,-18,0,54*,78*,82*,67*
CSc1cccc(N2CC(C(=O)N(Cc3nnc(-c4ccccc4Cl)o3)C3CC3)CC2=O)c1 (centres undefined),0,8,1,-1,0,11,.,.,.
O=c1c2ccccc2nnn1Cc1ccc(Br)cc1,-4,14,-4,-18,0,50*,66*,57*,58*
COc1ccc(-c2nc3ccccc3s2)cc1O,-7,-3,-9,-20,0,73*,46*,73*,64*
